Here are results for 15 molecules from PubChem BioAssay (NCATS).

Inconclusive results are not listed. Entries that show only a call come without a potency. Calls of active or inactive are those of the source. The call rests on the fitted dose curve; in most records, active means well fitted inhibition curve with a large enough effect; inconclusive means small, poorly fitted or top-dose-only effect; inactive means flat fitted curve, though single readings scatter.
Potency means the concentration at half of the fitted maximal effect.

The subject of the test is Zika virus NS2B-NS3 protease. The test can be described thus: Primary screen GU AMC qHTS for Zika virus inhibitors (AID 1347154). Further: nearly all actives have a fitted effect of over 70% in size. The note with it: Zika NS2B-NS3 unlinked protease, AMC fluorogenic substrate; series mostly up to 54.1 µM. In short, it runs like this: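 Unlinked Zika NS2B hydrophilic domain–NS3 protease complex at 25 nM in 10 mM Tris-HCl pH 8.0, 0.01% Tween 20, with an AMC peptide substrate. Fluorescence change (340/450 nm) over 15 min at room temperature, normalized to controls, fitted to 4-parameter Hill.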
In general terms: Quantitative high-throughput screening tests each substance at several concentrations.
`CC(C)(C)c1ccc(O)c(O)c1`: the Potency result is “inactive”.
As for `CC(C)=CCC/C(C)=C/CC/C(C)=C/CCC(=O)OC/C=C(\C)CCC=C(C)C`, the entry is “inactive”; as for `CCCCN(CCCC)C(C(N)=O)c1ccc(OC)cc1` (stereo not given), “inactive”; as for `CCCCCCCCCCCCCC[N+](C)(C)C`, “inactive”.
`CCc1cc(S(=O)(=O)O)c2cc(C(C)C)cccc1-2`: the Potency result was “inactive”.
Regarding `CCOC(=O)C(=O)c1csc(NC=O)n1`, the Potency entry was “inactive”.
As for `CC(C)(C)c1ccc(C(=O)CCCCl)cc1`, the entry is “inactive”; as for `CC(=O)OC[C@H]1O[C@@H](OC(C)=O)[C@H](OC(C)=O)[C@@H]1OC(C)=O`, “inactive”; as for `O=C(O)c1cn(C2CC2)c2cc(Cl)c(F)cc2c1=O`, “inactive”.
Turning to `COc1ccc2cc(C=O)ccc2c1`, the Potency is 31.6 µM (active).
With `C=CCOc1cc(Cl)ccc1C(=O)NCCN(CC)CC`, the Potency entry is “inactive”.
As for `O=C(O)/C=C(\CC(=O)O)C(=O)O`, the entry is “inactive”.
Take `CCOC(=O)[C@H](CCc1ccccc1)N[C@@H](C)C(=O)N(CC(=O)O)C1Cc2ccccc2C1`: the Potency entry is “inactive”.
As for `Cc1ccc(Cl)c(OCC(O)CNC(C)(C)C)c1` (stereo not given), the entry is “inactive”; as for `Cn1cc(S(C)=O)c(=O)c2ccc(F)cc21` (stereo not given), “inactive”.
